Screening results deposited in PubChem BioAssay by Sanford-Burnham Center for Chemical Genomics.
KKLEB cytotox: reduces viability of KKLEB cystic fibrosis airway cells; KKLEB CF airway cells viability, ATPlite luminescence, overnight; stronger effect = lower value; cells stimulated with P. aeruginosa culture filtrate; activity change (cytotoxicity), % at 5 µM; hit rate 0.36% among 360,000;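 active means corrected activity change at or below -50% at 5 µM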
HIF-2a inh: HIF-2a inhibition; AID 624352; 786-0 RCC cells HIF-2a reporter, luciferase luminescence, overnight; inhibition, % at 18.8 µM; hit rate 0.72% among 360,000;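 active means inhibition of the luminescence signal of 40% or more relative to plate controls, in a single-dose primary screen at 18.75 µM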
hiPSC survival: increases survival of single human iPS cells. survival enhancement, % at 20 µM. hit rate 0.044% among 360,000. hiPSC single-cell survival, ATPlite luminescence; 100% = ROCK inhibitor wells, 0% = DMSO; in the data active means survival enhancement above about 18%;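 further: cells exposed to compounds for 16 hours before the ATP read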
CF NFkB block: blocks PAF-induced NF-kB reporter in cystic fibrosis cells. KKLEB NF-kB-GFP reporter, GFP fluorescence overnight. inhibition, % at 5 µM. hit rate 0.86% among 360,000. AID 588850;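 active means at least 50% inhibition at 5 µM, scaled per plate between neutral and stimulator controls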;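 further: PAF is a Pseudomonas aeruginosa culture filtrate used as stimulus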
PPC-1+TRAIL kill: PPC-1 cancer cell killing with TRAIL present | hit rate 0.41% among 220,000 | cell killing (% activity), % at 4 µM or 5 µM | PPC-1 cells + TRAIL, ATPLite viability luminescence | AID 1443;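 active means cell killing above 50% in the first pass at 4 µM, then a duplicate retest at 5 µM averaging 50% or more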
C8 TRAIL sens: sensitizes caspase-8 expressing cells to TRAIL; inhibition (viability loss, TRAIL sensitization), % at 10 µM; AID 624354; NB7+C8 cells + TRAIL, ATPlite viability luminescence; hit rate 1% among 360,000;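 active means compounds causing at least 50% loss of cell viability in the single-dose screen, relative to plate controls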
Each line names hits and unclear results; the compound was inactive in the other large screens; ! = a repeat was not active. Sampled rows, rich in hits. Any-hit rate of the full collection: about 2.2%.

O=C(Nc1ccccc1C(=O)N1CCCCC1)c1ccc(Cl)cc1Cl	none (no result: PPC-1+TRAIL kill)
Cc1ccccc1C(=O)Nc1ccnn1C1CCN(C(C)Cc2ccccc2F)CC1 (centres undefined)	none (no result: PPC-1+TRAIL kill)
CC(C)c1ccc(N(CC(=O)NC2CCCC2)C(=O)CCC(=O)Nc2ccccn2)cc1	none (no result: PPC-1+TRAIL kill)
O=C(N/N=C/C(Cl)=C/c1ccccc1)c1ccccn1	C8 TRAIL sens 56.2
CCOC(=O)c1c(NC(=S)NCCc2ccccc2)sc2c1CC(C(C)C)OC2 (centres undefined)	CF NFkB block 60
COC(=O)c1ccccc1NC1=C/C(=N\S(=O)(=O)c2ccc(C(=O)O)cc2)c2ccccc2C1=O	KKLEB cytotox -61.7, CF NFkB block 97.4, C8 TRAIL sens 69.0 (no result: PPC-1+TRAIL kill)
CC1CCC(C(C)C)C(OC(=O)COC(=O)c2cccn2C)C1 (centres undefined)	none
COc1cccc(NC(=O)c2cccc(C(=O)Nc3cccc(OC)c3)c2)c1	none (no result: PPC-1+TRAIL kill)
Cc1ccnc(NC(=O)CCC(=O)c2cccs2)c1	HIF-2a inh 51.1, C8 TRAIL sens 78.7 (no result: PPC-1+TRAIL kill)
Fc1cccc(F)c1/C=N/Nc1ccccn1	none
CCCN1C/C(=C/c2ccc3c(c2)OCO3)C(=O)/C(=C/c2ccc3c(c2)OCO3)C1	HIF-2a inh 89.0
COc1ccccc1CC(=O)Nc1ccc(-c2noc(COc3cccc(C)c3C)n2)cc1	hiPSC survival 21
Cc1cc2c(cc1C)C(c1ccccc1Br)CC(=O)N2 (centres undefined)	PPC-1+TRAIL kill 54
CC1(c2nnnn2-c2ccc3c(c2)OCCO3)CCC(=O)N1Cc1cccnc1 (centres undefined)	none (no result: KKLEB cytotox, CF NFkB block, PPC-1+TRAIL kill)
CC1=C(C(=O)Nc2ccc(CC(=O)NCc3ccc(OC(C)C)cc3)cc2)SCCO1	C8 TRAIL sens 56 (no result: PPC-1+TRAIL kill)
O=c1c2ccccc2nc(N/N=C/c2ccc(O)cc2)n1O	C8 TRAIL sens 62
O=C(c1ccccc1)c1coc2c1C(=O)c1ccccc1C2=O	CF NFkB block 52.5
Cc1ccc(CN=c2c([N+](=O)[O-])nn(-c3cccc(C)c3)n2O)cc1	C8 TRAIL sens 49.0
C[C@@H]1CCCCO[C@@H](CN(C)C(=O)c2ccncc2)[C@@H](C)CN([C@H](C)CO)C(=O)c2cc(NC(=O)Cc3ccccc3)ccc2O1	none (no result: PPC-1+TRAIL kill)
CC1(C)CNC(=O)c2sc(NC(=O)c3ccccc3)nc2C1	none
Cc1cc(/C=C2/NC(=O)NC2=O)c(C)n1-c1ccccn1	none
Cc1nn(C)cc1S(=O)(=O)N1CCN(Cc2cccc(Cl)c2)CC1	none
CCC(C)NC(=O)c1nc2c(nnn2Cc2ccccc2Cl)c(=O)[nH]1 (centres undefined)	none
Cc1ccc(/C=C2\SC(=S)N(CCCC(=O)Nc3cccnc3)C2=O)cc1	HIF-2a inh 70.3 (no result: PPC-1+TRAIL kill)
NC(N)=Nc1ccc(C=C2C=Cc3ccccc32)cc1	C8 TRAIL sens 87.0 (no result: PPC-1+TRAIL kill)
COc1ccc(CNC(=O)CCN2C(=S)NC(C)(C)CC2C)cc1 (centres undefined)	none
CCC(=O)[C@@]1(C)[C@H](C)C[C@H]2[C@@H]3CCC4=CC(=O)C=C[C@]4(C)[C@H]3[C@@H](O)C[C@@]21C	CF NFkB block 72 (no result: PPC-1+TRAIL kill)
COc1ccc(-c2oc(=O)c3cc(OC)c(OC)cc3c2-c2ccc3c(c2)OCO3)cc1	none (no result: PPC-1+TRAIL kill)
O=Nc1c(O)n(Cc2cccc(C(F)(F)F)c2)c2ccccc12	CF NFkB block 50.7
C/C(=N\NC(=O)c1cc2ccccc2cc1O)c1ccccn1	C8 TRAIL sens 58 (no result: PPC-1+TRAIL kill)
COC(=O)c1cc(=O)n(-c2ccccc2)c(=Nc2ccccc2)s1	none
COCCNC(=O)c1ccccc1-c1ccccc1C(=O)O	none
C[C@@H]1C[C@H]2[C@@H]3CCC4=CC(=O)C=C[C@]4(C)[C@@]3(F)[C@@H](O)C[C@]2(C)[C@@]1(O)C(=O)COP(=O)(O)O	CF NFkB block 67.3
COc1ccc(NC(=S)NC(=O)c2cncc(Br)c2)c(OC)c1	none (no result: PPC-1+TRAIL kill)
COc1cc(-c2cnc3c(NC=O)cc(-c4cccc(NC(C)=O)c4)cn23)cc(OC)c1OC	KKLEB cytotox -66.8, CF NFkB block 83.8 (no result: PPC-1+TRAIL kill)
CN(C)c1ccnc2c[cH-]cc12.[Fe].c1ccc(-[c-]2[c-](-c3ccccc3)[c-](-c3ccccc3)[c-](-c3ccccc3)[c-]2-c2ccccc2)cc1 (centres undefined)	C8 TRAIL sens 89!
C(=Cc1cccnc1)c1ccncc1	none (no result: PPC-1+TRAIL kill)
N#Cc1ccc(C(=O)NC2CCCCCCC2)cc1	none (no result: PPC-1+TRAIL kill)
COc1cccc2c1C(=O)C=C(C)C2=O	CF NFkB block 57.7
O=C(CCCN1C(=O)/C(=C\c2cccc(Br)c2)SC1=S)Nc1cccnc1	HIF-2a inh 61.4
CCSc1ccccc1C(=O)n1nnc2ccccc21	CF NFkB block 60.8
O=C(NCC1CCCCC1)c1ccc(F)cc1Cl	none (no result: PPC-1+TRAIL kill)
Cc1cc(C)c2nc(C)cc(Nc3ccc(C(=O)N(C)C)cc3)c2c1	none (no result: KKLEB cytotox, HIF-2a inh, hiPSC survival, CF NFkB block, C8 TRAIL sens)
O=C(Nc1ccc(OCC(=O)N2CCOCC2)cc1)c1ccccc1Cl	C8 TRAIL sens 83.3 (no result: PPC-1+TRAIL kill)
COc1cc(O)c(C(C)=O)c2c1C=CC(C)(C)O2	none (no result: PPC-1+TRAIL kill)
O=C(Cn1cnc2sc3c(c2c1=O)CCCC3)NCC(=O)Nc1ccc(F)cc1F	none (no result: PPC-1+TRAIL kill)
Cc1cc(=O)n2[nH]c(-c3ccc(F)cc3)nc2n1	C8 TRAIL sens 50.5
CCOC(=O)c1ccc(NC(=O)c2ccc(C)c(S(=O)(=O)N3CCOCC3)c2)cc1	C8 TRAIL sens 70.3
CSCC[C@H](NC(=O)Cc1c(C)c2cc3c(C)c(C)oc3cc2oc1=O)C(=O)N[C@@H](C(=O)O)c1ccccc1	none (no result: PPC-1+TRAIL kill)
COC(=O)C(C)N1C(=O)S/C(=C\c2cc(C)n(-c3ccccn3)c2C)C1=O (centres undefined)	C8 TRAIL sens 60
COc1ccc(C(C(=O)NC2CCCC2)N(C(=O)c2snc(-c3ccc(F)cc3)c2N)c2ccc(F)cc2)cc1 (centres undefined)	C8 TRAIL sens 51
CN(C)c1ccc(NC(=S)c2ccccn2)cc1	KKLEB cytotox -55.1, HIF-2a inh 54.3, PPC-1+TRAIL kill 69.2, C8 TRAIL sens 85.0
CC(C)(C)NC(=O)NC(=O)CN1CCN(S(=O)(=O)c2ccc3c(c2)OCCO3)CC1	none
COc1cccc(NC(=O)Nc2cccc(C(=O)O)c2)c1	HIF-2a inh 80.5
CN(C)c1ccc(C=Nc2ccccc2C(N)=O)cc1	PPC-1+TRAIL kill 79.9, C8 TRAIL sens 85.0
Cc1ccc(-c2cc(-c3ccccc3)no2)cc1	C8 TRAIL sens 55.2 (no result: PPC-1+TRAIL kill)
Cc1ccn2c(c1)nc(=S)n2C(=O)c1ccco1	PPC-1+TRAIL kill 71 (no result: KKLEB cytotox, HIF-2a inh, hiPSC survival, CF NFkB block, C8 TRAIL sens)
CC[C@]12c3[nH]c4ccccc4c3CCN1C(=O)C(CC(=O)NCCCOC)C[C@@H]2C(=O)N1CCN(C(=O)c2ccco2)CC1 (some centres undefined)	none (no result: PPC-1+TRAIL kill)
C#CCSc1nnc(CSc2nc3ccccc3s2)n1-c1ccccc1	C8 TRAIL sens 85.8
COc1ccc(C(=O)Nc2ccc3[nH]c(-c4cccc(OC)c4)cc(=O)c3c2)cc1	CF NFkB block 50.1
CC(C)c1ccc(N=C(N)N=C(N)N)cc1	none
CCOc1ccc(C(=O)C(CCC(CN(C)C)C(=O)c2ccc(OCC)cc2)CN(C)C)cc1 (centres undefined)	KKLEB cytotox -100, HIF-2a inh 93, CF NFkB block 96
CN1C(=O)C(Cl)(Cl)C(=O)c2ccccc21	CF NFkB block 53.4
